# Assay results from PubChem BioAssay AID1259240 (Keith Lab, Institute of Cancer Science, University of …, 2017).
# Unmarked numbers belong to inactive results. Activity calls are given as the source filed them. Cut-off read from the data, not from the text of the source: active = fold change mostly below about -2 (no sharp cut-off); inactive = mostly above about -1.8.
# Assay: modulation of TERT promoter-driven luciferase – cell-based, luciferase reporter, human, primary screen (AID 1259240)
# Settings: A2780 TERT promoter luciferase reporter, 16 h; at 20 µM, fold versus average of vehicle-only wells unless noted
Compound,fold change,outcome
Cc1cc(Cl)cc2c1NC(c1cccnc1)C1CC=CC21 (centres undefined),-2.25 (active),–
Cc1oc(-c2ccccc2F)nc1CN1C(=O)CN=C(c2ccccc2)c2ccccc21,-1.14,–
CC12CC(c3ccccc3O1)C(C(=O)OCc1ccccc1)C(=O)N2 (centres undefined),-2.11 [at 20 µM] (active),–
CCOC(=O)C1CC2CCCN2C12C(=O)N(Cc1ccccc1)c1ccccc12 (centres undefined),-1.82 [at 20 µM],–
Clc1ccc(Cl)c2c1NC(c1cccnc1)C1CC=CC21 (centres undefined),–,inactive
N#Cc1cnn2c(C(F)(F)F)cc(-c3cccs3)nc12,1.09,–
CCN1CCN(c2ccc3nncn3n2)CC1,-1.39,–
Cc1nnc2ccc(N3CCN(C)CC3)nn12,-1.19 [at 20 µM],–
CC1N=C(c2ccccc2F)c2cc(Cl)ccc2N(Cc2cc(=O)n3ccccc3n2)C1=O (centres undefined),-1.26,–
